From PubChem BioAssay
hgDAF12 agonist: agonists of H. glycines DAF-12 nuclear receptor | HEK293 GAL4-hgDAF12 UAS-luciferase reporter, agonist luminescence; normalized to butyrate control | activation, % at 6.8 µM | AID 687014 | actives 1.8% (n = 370,000);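 active = activation above a cutoff set at the mean of all screened compounds plus 3 SD, cut at about 10% in these data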
DAX1 inh-1: blocks DAX1 repression of SF-1 activated StAR promoter; HEK293T StAR-luciferase reporter, SF-1/DAX-1 repression relief; inhibition, % at 6.8 µM; actives 1.1% (n = 370,000);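 active = inhibition above the mean over all tested compounds plus 3 SD, cut at about 3.6% in these data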;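 also: higher inhibition means more luminescence from relief of DAX-1 repression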
ssDAF-12 act: activates DAF-12 receptor from parasite S. stercoralis; AID 652126; HEK293 ssDAF-12/GRIP1 lit1-tk-luc reporter, luminescence; % of 3 µM dafachronic acid response; activation, % at 6.8 µM; actives 1% (n = 370,000);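 active = activation above the mean over all tested compounds plus 3 SD, cut at about 0.9% in these data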
DAX1 inh-2: inhibits human nuclear receptor DAX1; P51843; HEK293 Gal4-DAX1 luciferase reporter, luminescence; inhibition, % at 6.75 µM; actives 0.99% (n = 340,000);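 active = inhibition above the mean over all tested compounds plus 3 SD, cut at about 4.2% in these data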;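 also: inhibition shows as a rise in luminescence from relieved DAX1 repression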
hcDAF-12 act: activates DAF-12 receptor from parasite H. contortus; HEK293 hcDAF-12 lit1-tk-luc reporter, luminescence; 0% DMSO, 100% Δ7-dafachronic acid; activation, % at 6.8 µM; actives 1.4% (n = 370,000);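 active = activation above the mean of all tested compounds plus 3 SD, cut at about 5.5% in these data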
SMARCA2 act: activators of SMARCA2 function. MG213 cells, MMTV-luciferase reporter, dexamethasone, overnight. activation, % at 9.1 µM. actives 1% (n = 370,000); in the data active = activation above about 7.8%
LXR ag: activates human LXR-beta, counter-screen for hcDAF-12 agonists; activation, % at 6.8 µM; 3,400 tested, under 10 active; HEK293 Gal4-LXR tk-luc reporter, luminescence, 24 h; normalized: DMSO 0%, positive control 100%; shares compounds with hcDAF-12 act;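 active = mean percent activation of the reporter above a cutoff set as the average over tested compounds plus their standard deviation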
Target sequence (P55055 whole entry, looked up, the tested form may be a part): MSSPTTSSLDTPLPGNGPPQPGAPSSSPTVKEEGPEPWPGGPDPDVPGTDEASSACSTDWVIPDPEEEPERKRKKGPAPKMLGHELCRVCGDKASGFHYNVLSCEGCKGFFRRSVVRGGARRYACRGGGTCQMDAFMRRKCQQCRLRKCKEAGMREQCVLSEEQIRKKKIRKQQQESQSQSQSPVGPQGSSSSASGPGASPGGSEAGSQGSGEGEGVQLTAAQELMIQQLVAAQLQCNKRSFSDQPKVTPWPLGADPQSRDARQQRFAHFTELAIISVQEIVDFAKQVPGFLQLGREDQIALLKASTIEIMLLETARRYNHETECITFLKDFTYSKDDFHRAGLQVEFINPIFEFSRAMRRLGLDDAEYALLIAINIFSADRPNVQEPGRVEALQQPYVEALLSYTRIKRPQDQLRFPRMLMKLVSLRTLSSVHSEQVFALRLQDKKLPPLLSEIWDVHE
hcDAF12 conf: confirmation of H. contortus DAF-12 agonists | activation, % at 6.8 µM | HEK293 hcDAF-12 lit1-tk-luc reporter, luminescence; % of Δ7-dafachronic acid response | actives 61% (n = 3,400) | shares compounds with hcDAF-12 act;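 active = mean activation across triplicate tests above the threshold derived from the earlier primary screen, cut at about 5.5% in these data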
Hits are given with their value; n = inactive; x = no result given. Only some compounds are listed: those with a hit (about 4.8% of all), similar ones and a draw of the others.

SMILES	hgDAF12 agonist	DAX1 inh-1	ssDAF-12 act	DAX1 inh-2	hcDAF-12 act	SMARCA2 act	LXR ag	hcDAF12 conf
O=C(Nc1nccs1)c1ccc(-c2ccccc2Cl)o1	12	n	2.4	n	6.7	n	n	6.2
Cn1c(=O)c2c(-c3ccccc3)n(C3CCCCC3)cc2n(C)c1=O	n	n	n	n	n	n	x	x
O=C(CC1C(=O)NCCN1Cc1ccccc1)NCCCOc1cccnc1 (stereo not given)	n	n	n	n	14	n	n	n
CC(=O)NNc1nc(-c2ccc(C)cc2)cs1	n	n	n	n	n	n	x	x
Nc1ccc(Nc2nc(-c3cc4ccccc4oc3=O)cs2)cc1	n	n	n	n	n	n	x	x
O=C(Cc1ccc(F)cc1)N/N=C/c1ccc(-c2ccc(Cl)c(C(=O)O)c2)o1	n	n	n	n	n	n	x	x
COc1cc2c(cc1NC(=O)Nc1ccc(C)cc1)oc1ccccc12	n	n	n	n	8.5	n	n	n
CC(=O)OCc1nc2ccccc2s1	12	4.0	n	n	7.7	n	n	12
Cc1cccc(-c2nnc(SCC(=O)N3CCOCC3)o2)c1	n	n	n	n	6.8	n	n	n
Cc1nc2ccccc2nc(C)c1=NOCc1ccccc1Cl	11	n	n	n	8.7	n	n	n
Cc1cc(C)cc(N=Cc2[nH]c3ccc(Br)c(Cl)c3c2O)c1	n	n	n	n	35.4	n	n	n
Cc1ccc(C(=O)Nc2cccc3cccnc23)cc1Br	n	n	n	x	6.9	n	n	7.8
Brc1ccc(C2Nc3cccc4cccc(c34)N2)s1	n	n	n	n	6.6	n	n	n
CC(=O)N=c1sc2c3ccccc3ccc2n1C	n	n	n	n	7.5	n	n	n
Cc1ccc(CSCc2ccc(C(=O)NCCCN3CCOCC3)o2)cc1	n	n	n	n	n	n	x	x
CCCCN(C)CCCNC(=O)c1cc(Nc2ccc(OC)c(OC)c2)nc2ccccc12	n	n	n	n	7.8	n	n	n
CC(C)(C)NC(=O)C(c1ccc(F)cc1)N(Cc1ccco1)C(=O)Cn1nnc(-c2cccs2)n1 (stereo not given)	n	n	n	n	n	n	x	x
Cc1ccsc1/C=C(\C#N)C(=O)NC1CCS(=O)(=O)C1 (stereo not given)	n	n	n	n	n	n	x	x
COc1cc2c(c(Br)c1N)-c1cc(Br)c(N)cc1C2=O	n	n	n	n	6.9	n	n	8.8
COc1ccccc1Cc1c(-c2ccccc2)nc2c3ccccc3ccn12	n	n	1.4	x	6.6	n	n	6.0
O=C(CSc1nnc(CNC(=O)c2cccs2)o1)Nc1ccccc1C(F)(F)F	n	n	n	n	n	n	x	x
COc1cccc(-c2cc(C(=O)O)no2)c1	n	n	n	n	n	n	x	x
COc1cccc(NC(=O)c2cc3ccccc3oc2=O)c1	13.2	n	n	n	7.2	n	n	8.7
O=C(CNc1ccc2ccccc2c1)N/N=C/c1cc2ccccc2nc1Cl	n	n	n	n	13	n	n	n
CCn1cc(C(=O)O)c(=O)c2cc(OC)ccc21	n	n	n	n	n	n	x	x
SMILES	hgDAF12 agonist	DAX1 inh-1	ssDAF-12 act	DAX1 inh-2	hcDAF-12 act	SMARCA2 act	LXR ag	hcDAF12 conf
O=C(c1ccc(-c2nc3ccccc3s2)o1)N1CCN(c2ccccc2O)CC1	n	n	n	n	6.8	n	n	n
C=CCC1(CC=C)CCCN1C(=O)C1CCC(=O)N(CCc2ccc(Cl)cc2)C1 (stereo not given)	n	n	n	n	n	n	x	x
CCC(=O)Nc1cc2nn(-c3ccccc3)nc2cc1Cl	n	n	n	n	7.3	n	n	13
CN1CCN(C(=O)Nc2ccccc2CC[N+](=O)[O-])CC1	n	n	n	n	13	n	n	n
CCOC(=O)Cn1c(-c2cccnc2)nc(-c2ccccc2)c1-c1ccccc1	n	n	n	n	n	n	x	x
COc1cc2c(cc1NC(=O)C1CCCO1)oc1ccccc12 (stereo not given)	15.1	n	2.3	n	11.9	n	n	16.8
O=C(NC1CCCC1)C(c1ccncc1)N(C(=O)c1csnn1)c1cccc(Cl)c1 (stereo not given)	n	n	n	n	n	n	x	x
O=C1NC(c2ccc(Cl)c([N+](=O)[O-])c2)Nc2ccccc21 (stereo not given)	n	n	n	n	n	n	x	x
O=C(c1coc2ccc(O)cc12)C1CC1	n	n	n	n	n	n	x	x
Cc1cccc(CNC(=O)C2CCC(=O)N(C3CCCC3)C2)c1 (stereo not given)	n	n	n	n	n	n	x	x
O=C(c1cc2ncccn2n1)N1CCc2c([nH]c3ccccc23)C1c1ccccc1F (stereo not given)	n	n	n	n	n	n	x	x
CCOC(=O)Cn1c(-c2ccccn2)nc2ccccc21	n	n	n	n	n	n	x	x
Cc1cc(C)c2oc(-c3ccc(C)c(NC(=S)NC(=O)c4cccs4)c3)nc2c1	n	n	n	n	7.7	n	n	n
CC(=O)c1cccc(N=C2C(=O)Nc3ccccc32)c1	n	n	n	n	6.6	n	n	n
COc1cc(NC(=O)CSc2c3c(nc4ccccc24)CCC3)cc(OC)c1OC	n	n	n	n	n	n	x	x
O=C(Nc1ccccc1Cl)c1ccc(C(=O)Nc2ccccc2Cl)cc1	n	n	n	n	n	n	x	x
O=C(NCc1ccc(Cl)cc1Cl)Nc1ccccc1	n	n	n	n	7.4	n	n	n
Cc1nc2sc(C(=O)Nc3ccccc3)c(N)c2c(C)c1[N+](=O)[O-]	n	4.0	1.6	6.9	8.1	n	n	9.4
COc1ccc(CC(=O)Nc2ccc(NC(=O)c3ccccc3F)cc2)cc1	n	n	n	n	9.8	n	n	n
COc1cccc(/C=N/NC(=O)c2ccoc2C)c1	11.2	n	n	n	7.2	n	n	n
NC(=O)N/N=C/C=C/c1ccccc1	n	n	n	n	n	n	x	x
COc1ccc(CC(=O)Nc2ccc(S(=O)(=O)Nc3onc(C)c3C)cc2)cc1OC	n	n	n	n	n	n	x	x
CCOC(=O)c1c(C)c(C#N)c2c3ccccc3ccn12	n	n	n	n	n	n	x	x
Cc1cc(N=Nc2ccc(C)c(N=Nc3cc(C)c(N)cc3N)c2)c(N)cc1N	13	n	n	n	7.3	n	n	12
COc1ccc2c(=O)c(-c3nc(C)cs3)coc2c1	14	4.1	1.1	n	7.0	n	n	14
O=C(O)c1ccc(-n2cc(C(=O)c3ccccc3O)cn2)cc1	n	n	n	n	n	n	x	x
